EPAC2 agonist: qHTS for Agonist of cAMP-regulated guanine nucleotide exchange factor 4 (EPAC2): primary screen; Rap guanine nucleotide exchange factor 4 (Homo sapiens), Q8WZA2; EPAC2 activation, biochemical qHTS; response scale: 100% = 6.5 mM cAMP response; Potency, µM (titrated, usually from 154 µM), for the others: at the top dose activation, most hits filed as activators; 0.079% of 360,000 active; also: nearly all actives have a fitted effect of over 50% in size
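Compounds were titrated in qHTS against a Rap1B-BODIPY-GDP (250 nM) complex with EPAC2 (100 nM) and GDP (50 uM). BODIPY-GDP release tracked at 480/540 nm over 30 min at room temperature, normalized to 6.5 mM cAMP.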
EPAC2 antagonist: qHTS for Antagonist of cAMP-regulated guanine nucleotide exchange factor 2 (EPAC2): primary screen. Rap guanine nucleotide exchange factor 4 (Homo sapiens), Q8WZA2. EPAC2 GEF exchange of Rap1B-BODIPY-GDP, fluorescence. Potency, µM (series often up to 114 µM), without a hit: at the top dose activity, negative = inhibition, usual class: inhibitors. 0.18% of 360,000 active; also: % is scaled to controls: 0 for no effect and ±100 for the full control effect; nearly all actives have a fitted effect of over 45% in size
RGS4 inhibitor: Inhibitors of Regulator of G Protein Signaling (RGS) 4: qHTS | Regulator of G-protein signaling 4 (Homo sapiens), P49798 | Transcreener GDP fluorescence polarization, RGS4-accelerated GTP hydrolysis | Potency, µM (doses to about 114 µM), without a hit: at the top dose activity change, negative = inhibition, most hits filed as inhibitors | 0.039% of 390,000 active; also: % is scaled to controls: 0 for no effect and ±100 for the full control effect; nearly all actives have a fitted effect of over 75% in size
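MLSMR compounds (23 nl, pin-transferred) preincubated 10 min at room temperature with a 500nM (2x) first reagent, then RGS4 at 900nM (2x) plus Transcreener GDP mix added; fluorescence polarization (620/688 nm) read before and after 90 min at 30 °C.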
EPAC1 antag: qHTS for Antagonist of cAMP-regulated guanine nucleotide exchange factor 3 (EPAC1): primary screen. Rap guanine nucleotide exchange factor 3 (Homo sapiens), O95398. AID 720709, 2013. 0.14% of 360,000 active. Potency, µM (doses to about 115 µM), inactives show top-dose activity change, negative = inhibition, most hits filed as inhibitors. EPAC1 GEF assay, Rap1b-BODIPY-GDP exchange fluorescence;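 also: plate controls were vehicle for no effect and positive control for full effect; nearly all actives have a fitted effect of over 50% in size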
Target sequence (O95398 whole entry, looked up): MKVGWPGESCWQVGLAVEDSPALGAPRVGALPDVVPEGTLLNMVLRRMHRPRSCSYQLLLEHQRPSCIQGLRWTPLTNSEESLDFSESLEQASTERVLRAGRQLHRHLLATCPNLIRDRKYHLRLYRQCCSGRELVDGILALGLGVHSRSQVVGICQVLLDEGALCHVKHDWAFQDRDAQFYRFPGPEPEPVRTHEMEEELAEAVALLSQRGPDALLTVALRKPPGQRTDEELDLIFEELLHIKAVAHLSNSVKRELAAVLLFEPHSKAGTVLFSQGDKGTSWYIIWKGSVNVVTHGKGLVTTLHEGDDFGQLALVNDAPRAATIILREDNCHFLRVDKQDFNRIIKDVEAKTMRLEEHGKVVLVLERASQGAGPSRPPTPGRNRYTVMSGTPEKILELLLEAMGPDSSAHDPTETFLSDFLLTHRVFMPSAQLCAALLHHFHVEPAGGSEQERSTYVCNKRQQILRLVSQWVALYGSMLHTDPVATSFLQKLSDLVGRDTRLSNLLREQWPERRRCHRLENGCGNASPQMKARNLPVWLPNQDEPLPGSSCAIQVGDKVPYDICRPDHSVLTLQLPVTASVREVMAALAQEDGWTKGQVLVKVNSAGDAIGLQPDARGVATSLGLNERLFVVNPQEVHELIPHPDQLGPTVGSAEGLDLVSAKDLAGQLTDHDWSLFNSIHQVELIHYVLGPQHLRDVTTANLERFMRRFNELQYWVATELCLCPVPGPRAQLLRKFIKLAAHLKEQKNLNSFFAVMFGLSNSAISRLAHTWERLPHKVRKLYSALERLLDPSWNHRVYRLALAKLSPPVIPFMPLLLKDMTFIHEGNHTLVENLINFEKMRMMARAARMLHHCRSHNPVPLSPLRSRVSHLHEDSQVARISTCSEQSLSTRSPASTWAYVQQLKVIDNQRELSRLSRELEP
EPAC1 ag: qHTS for Agonist of cAMP-regulated guanine nucleotide exchange factor 3 (EPAC1): primary screen | Rap guanine nucleotide exchange factor 3 (Homo sapiens), O95398 | EPAC1 agonist qHTS, biochemical assay; response scale: 100% = response to 6.5 mM cAMP | Potency, µM (series often up to 154 µM), for the others: at the top dose activation, hits mostly activators | 0.073% of 360,000 active; also: nearly all actives have a fitted effect of over 60% in size
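Nucleotide exchange assay: 100 nM EPAC1 with 250 nM Rap1B loaded with BODIPY-GDP and 50 uM GDP, room temperature. Fluorescence (480/540 nm) read every 5 min for 30 min; signal change normalized to 6.5 mM cAMP as full agonist.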
BRCA1 expr act: qHTS Assay to Identify Small Molecule Activators of BRCA1 Expression; AID 624202, 2012; 1.1% of 380,000 active; MCF7-BRCA1-FFLuc reporter, luminescence, 48 h; response scale: scaled: vehicle 0%, 10 µM genistein 100%; Potency, µM (series often up to 46.1 µM), inactives show at the highest dose activation, usual class: activators; also: nearly all actives have a fitted effect of over 80% in size
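Compounds are tested at multiple concentrations on MCF7 BRCA1-luciferase reporter cells seeded at 2000 per well; after 48 h, a single luminescence end-point is taken and curves fitted to the normalized data.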
An asterisk follows results filed as active; [ ] = another dose, or the depositor's remark. Hits are enriched below; roughly 1.3% of the tested compounds scored in any of these assays. Calls follow the shape of the dose curve; as a rule, active = well fitted curve in the direction sought with a large enough effect; inconclusive = small, poorly fitted or top-dose-only effect, or another doubt; inactive = no such curve, though single readings can be large; an effect the other way counts as inactive or inconclusive. Potency is read from the fitted curve at half-maximal effect.

For O=C(O)c1ccccc1NS(=O)(=O)c1ccc(N/N=C/c2cccc(O)c2O)c([N+](=O)[O-])c1 the results were EPAC2 agonist -5.8%, EPAC2 antagonist -25.8%, RGS4 inhibitor inconclusive, EPAC1 antag 25.1µM*, EPAC1 ag -12.2% and BRCA1 expr act -9.8%.
Screening Cc1ccc(S(=O)(=O)C(C#N)c2nc3ccccc3nc2N2CCN(C)CC2)cc1 (configuration not stated) returned EPAC2 agonist 2.2%, EPAC2 antagonist 2.5%, RGS4 inhibitor -14.2%, EPAC1 antag 9.8%, EPAC1 ag -3.2% and BRCA1 expr act -27.4%.
COc1ccc2nc(Cl)c(/C=N/Nc3ccccn3)cc2c1 was read as EPAC2 agonist -2.8%, EPAC2 antagonist 0.8%, RGS4 inhibitor -3.8%, EPAC1 antag 18.6%, EPAC1 ag -1.0% and BRCA1 expr act 3.16µM*.
For O=c1/c(=C/c2ccc([N+](=O)[O-])cc2)sc2n1CCCN=2 the results were EPAC2 agonist 9.2%, EPAC2 antagonist 7.6%, RGS4 inhibitor -17.5%, EPAC1 antag 10.1%, EPAC1 ag -0.4% and BRCA1 expr act 3.55µM*.
Cc1ccc(C(=O)c2ccccc2C(=O)OCC(=O)N2CCCC2)cc1 was read as EPAC2 agonist 1.9%, EPAC2 antagonist -3.3%, RGS4 inhibitor -5.3%, EPAC1 antag -3.0%, EPAC1 ag 2.7% and BRCA1 expr act 35.7%.
For C/C(=N\NC(=O)c1cccc(C)c1O)c1ccc(NC(=O)Cc2ccccc2)cc1 the results were EPAC2 agonist 3.7%, EPAC2 antagonist 13.1%, RGS4 inhibitor -16.0%, EPAC1 antag 4.4%, EPAC1 ag 1.2% and BRCA1 expr act 5.01µM*.
For Cc1ccc(NC(=O)CCC(=O)N/N=C/c2coc3ccccc3c2=O)cc1 the results were EPAC2 agonist -9.6%, EPAC2 antagonist 22.0%, RGS4 inhibitor -1.1%, EPAC1 antag -4.6%, EPAC1 ag 1.4% and BRCA1 expr act -15.6%.
CC(N)(Cc1ccc(O)c(O)c1)C(=O)O (configuration not stated) was read as RGS4 inhibitor 10.6µM*.
`O=C(COC(=O)CSc1ccc2ccccc2c1)NCc1ccc2c(c1)OCO2` gave EPAC2 agonist 18.8%, EPAC2 antagonist -6.5%, RGS4 inhibitor -20.4%, EPAC1 antag -25.4%, EPAC1 ag 16.0% and BRCA1 expr act -18.0%.
N/C(=N\C(=S)Nc1ccccc1)c1ccccc1 was read as EPAC2 agonist 6.0%, EPAC2 antagonist 2.8%, RGS4 inhibitor -19.5%[56.9 µM], EPAC1 antag -6.5%, EPAC1 ag 9.4% and BRCA1 expr act inconclusive.
Screening CN(C)/C=C1\SC(=S)N(c2ccc(Br)cc2)C1=O returned EPAC2 agonist -2.3%, EPAC2 antagonist 6.9%, RGS4 inhibitor -33.1%, EPAC1 antag -7.5%, EPAC1 ag -5.1% and BRCA1 expr act 10µM*.
Screening O=C(Nc1ccc2nc(-c3ccco3)c(-c3ccco3)nc2c1)N1CCN(c2ccccn2)CC1 returned EPAC2 agonist 2.1%, EPAC2 antagonist -14.1%, RGS4 inhibitor inconclusive, EPAC1 antag 35.5µM*, EPAC1 ag 2.3% and BRCA1 expr act -8.1%.
For CCOc1ccc(-n2nc3ccc(NC(=O)COc4ccc(OC)cc4)cc3n2)cc1 the results were RGS4 inhibitor 8.0%.
COc1ccc(Br)c2oc(S)cc(=O)c12 was read as EPAC2 agonist -5.4%, EPAC2 antagonist -5.9%, RGS4 inhibitor inconclusive, EPAC1 antag -7.2%, EPAC1 ag 3.5% and BRCA1 expr act 0.0%.
